High-throughput results (PubChem BioAssay)
Compounds with a hit are over-represented: about 2.4% of the library has one in this group of screens.
NRP1-CendR mod: NRP-1/CendR interaction modulation. inhibition, % at 25 µM. O14786. FAM-RPARPAR peptide binding to NRP-1, fluorescence polarization. 360,000 compounds, 0.85% hits. AID 602438;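 active means inhibition or corrected inhibition above about 18%, plus a signal ratio from 0.5 to 1.5, limit read from the data, passing the limit was not always enough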
Target sequence (O14786 whole entry, looked up): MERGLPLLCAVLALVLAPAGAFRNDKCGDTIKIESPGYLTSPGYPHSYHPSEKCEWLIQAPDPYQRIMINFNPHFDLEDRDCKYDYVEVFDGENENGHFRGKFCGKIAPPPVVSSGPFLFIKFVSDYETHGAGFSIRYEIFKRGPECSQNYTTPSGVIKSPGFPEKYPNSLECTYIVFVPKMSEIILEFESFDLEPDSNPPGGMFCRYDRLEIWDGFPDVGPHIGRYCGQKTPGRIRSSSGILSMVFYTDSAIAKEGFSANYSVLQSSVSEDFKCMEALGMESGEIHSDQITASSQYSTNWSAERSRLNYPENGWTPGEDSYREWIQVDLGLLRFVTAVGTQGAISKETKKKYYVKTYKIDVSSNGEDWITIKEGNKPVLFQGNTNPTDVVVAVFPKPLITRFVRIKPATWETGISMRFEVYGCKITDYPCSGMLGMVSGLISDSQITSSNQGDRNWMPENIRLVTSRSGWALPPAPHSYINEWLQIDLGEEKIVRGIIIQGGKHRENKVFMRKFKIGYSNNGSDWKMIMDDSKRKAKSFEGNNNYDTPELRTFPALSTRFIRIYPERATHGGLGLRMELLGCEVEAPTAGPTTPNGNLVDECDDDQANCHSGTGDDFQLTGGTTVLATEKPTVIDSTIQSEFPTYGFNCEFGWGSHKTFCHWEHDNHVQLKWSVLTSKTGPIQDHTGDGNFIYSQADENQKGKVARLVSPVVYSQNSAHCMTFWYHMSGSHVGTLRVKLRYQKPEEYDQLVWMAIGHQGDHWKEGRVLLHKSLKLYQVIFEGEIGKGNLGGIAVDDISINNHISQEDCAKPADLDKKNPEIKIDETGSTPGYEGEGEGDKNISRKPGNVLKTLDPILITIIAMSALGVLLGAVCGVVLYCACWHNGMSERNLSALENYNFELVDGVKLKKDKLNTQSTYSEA
ADAM17 inh: inhibitors of human ADAM17. P78536. recombinant ADAM17, EDANS/DABCYL FRET peptide cleavage. inhibition, % at 6.95 µM. 370,000 compounds, 0.83% hits;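 active means inhibition above the mean of compounds lying between control limits plus 3 SD, set per campaign, cut at about 8.5% in these data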;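 further: 0% = DMSO-only wells as the low control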
ADAM10 inh: inhibitors of human ADAM10; inhibition, % at 7 µM; recombinant ADAM10, EDANS/DABCYL FRET peptide cleavage, 3 h; 370,000 compounds, 0.62% hits; O14672;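 active means inhibition above a per-campaign cutoff equal to the mean of compounds falling between control-based bounds plus 3 SD, cut at about 20% in these data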;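 further: 0% = DMSO wells while the 100% control is not disclosed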
APOBEC3G inh: blocks human APOBEC3G single-stranded DNA deamination; recombinant A3G, ssDNA deamination FAM/TAMRA fluorescence; Q9HC16; 330,000 compounds, 0.28% hits; inhibition, % at 20 µM;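 active means inhibition of at least 40% at 20 µM, with no more than 30% in the related APOBEC3A deaminase screen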;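 further: plate controls were DMSO wells with A3G for no effect and wells lacking A3G enzyme for full effect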
APOBEC3A inh: inhibitors of human APOBEC3A DNA deaminase | P31941 | recombinant A3A, FAM/TAMRA ssDNA deamination fluorescence | inhibition, % at 20 µM | 330,000 compounds, 0.41% hits | AID 493011;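 active means at least 40% inhibition at 20 µM here, with at most 30% in a related deaminase screen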;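 further: plate controls were A3A with DMSO for no effect and wells lacking A3A enzyme for full effect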
APOBEC3A confirm: confirmation of human APOBEC3A DNA deaminase inhibitors | shares compounds with APOBEC3A inh | recombinant A3A, ssDNA deaminase UDG fluorescence assay | inhibition, % at 20 µM | 1,400 compounds, 63% hits;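 active means inhibition reaching a set limit, 80% of the first screen's cutoff, at 20 µM in any replicate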;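 further: plate controls were DMSO wells with A3A for no effect and wells lacking A3A enzyme for full effect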
UDG A3A counter: UDG inhibition in APOBEC3A counter-screen; shares compounds with APOBEC3A inh; UDG counterscreen, FAM/TAMRA uracil oligo fluorescence; inhibition, % at 20 µM; 1,000 tested, under 10 active; AID 504714; call rule not given here
Active calls of the source: *; i = inactive; . = no result given.

SMILES	NRP1-CendR mod	ADAM17 inh	ADAM10 inh	APOBEC3G inh	APOBEC3A inh	APOBEC3A confirm	UDG A3A counter
Cn1c(SCC(=O)NC(C)(C)C)nnc1-c1cccc(NC(=O)c2ccccc2F)c1	6.0	1.5	2.8	16.4	45.2*	24.1	.
CCN1C(=NCCCCO)N[C@@H](c2cccc(C(F)(F)F)c2)C(C(=O)OC)=C1C	-1.1	-1.2	-4.5	6.1	49.8*	60.6*	-1.6
N#CC1(NC(=O)COc2ccccc2[N+](=O)[O-])CCCCC1	-0.8	-6.0	-7.9	3.0	47.5*	21.7	.
CCOC(=O)NC[C@@]1(C(=O)OC)CC(=O)N(C)[C@@H]1c1ccccc1	.	1.0	1.0	.	.	.	.
O=C(/C=C/c1ccco1)N1CCN(S(=O)(=O)c2cccc([N+](=O)[O-])c2)CC1	6.4	-1.0	-5.7	23.3	65.0*	61.9*	4.0
O=C(OCCCN1CCC2(CCCCC2)C1=O)c1ccccc1	.	-1.0	-9.2	.	.	.	.
CN1CC=C(c2ccc(C(F)(F)F)cc2)N(c2ccc(Br)cc2)C1=O	.	5.2	8.0	.	.	.	.
CCCCOCCCNC(=O)C[C@H]1C[C@@]2(C(=O)OCC)CCCC3=C2N(CCC3)C1=O	.	2.0	2.8	.	.	.	.
C[n+]1ccc(/C=C/c2ccc(Br)cc2)cc1	3.8	-10.8	-28.7	21.5	50.9*	81.6*	-34.5
C=CCN1C(=O)[C@@H](CC(=O)NCc2cccc3ccccc23)[C@]2(C(=O)OC)CCCCC=C12	.	-1.4	-7.3	.	.	.	.
C=CCc1c(C)nc(-c2ccccc2)nc1N/N=C/c1ccccc1	-2.9	1.6	-2.0	-0.8	1.1	.	.
COc1ccc(NC(=O)CSc2nc3ccsc3c(=O)n2Cc2ccccn2)c(OC)c1	4.2	-3.3	-2.7	-3.0	42.6*	6.3	0.1
Cc1ccc(CN2C(=O)N/C(=C\c3ccc(-c4ccc(C(=O)O)cc4C)o3)C2=O)cc1	-30.2	-2.6	-6.4	20.6	52.9*	31.7*	-1.1
FC(F)(F)c1cccc(Cn2c3[n+](c4ccc(C(F)(F)F)cc42)CCCCC3)c1	-15.0	-2.3	3.3	20.7	49.3*	75.3*	4.3
Cc1cc2c(nc1C)CCCN2S(=O)(=O)c1c(C)noc1C	.	-2.8	-5.0	.	.	.	.
O=C(/C=C/c1ccccc1)OCCCCN=C1NS(=O)(=O)c2ccccc21	-0.4	-0.4	6.8	2.1	83.1*	2.7	.
CCC(C(=O)Nc1ccccc1N1CCCC1)c1cccc(Cl)c1 (stereo not given)	.	2.3	5.0	.	.	.	.
CCN(C(=O)COc1nc(C)cc(C)c1C#N)c1ccccc1	-3.2	-3.8	-5.6	10.4	59.4*	4.8	.
O=[N+]([O-])c1ccc(S(=O)(=O)NCC(c2ccco2)N2CCc3ccccc3C2)cc1 (stereo not given)	-4.1	-4.2	-6.5	-7.4	76.9*	-2.3	-2.9
CC(=O)Nc1ccc(S(=O)(=O)NCC2CCN(C(=O)C(=O)c3cccs3)CC2)cc1	.	-1.0	2.4	.	.	.	.
CCc1nc(CNC(=O)c2cc(OC)c(OC)c(OC)c2)no1	1.5	-1.6	-1.6	20.0	47.7*	73.2*	-1.7
O=C(CSc1nnc(-c2ccccn2)n1-c1ccccc1)Nc1cccc2ccccc12	.	-0.3	-11.7	.	.	.	.
CCn1nc(NC(=O)COC)c2cc3cc(C)ccc3nc21	-7.1	-31.3	-59.2	15.6	45.1*	59.0*	-0.3
CCC(=O)Nc1ccc2ccccc2c1	5.1	0.8	-41.1	-8.1	-2.9	.	.
CCCCCCCC[n+]1c(C)n(-c2ccccc2)c2ccc(NC(C)=O)cc21	1.1	-2.0	-7.3	13.5	41.6*	69.9*	-3.3
COC(=O)[C@]12C[C@H](CC(=O)N3CCCC3)C(=O)N(Cc3cccc4ccccc34)C1=C[C@H](C(C)(C)C)O[C@@H]2C	.	3.6	6.0	.	.	.	.
CCCCN1CCN(C2=Nc3ccccc3Sc3ccccc32)CC1	.	4.0	10.2	.	.	.	.
CC1CCCN(C(=O)c2ccc3c(=O)n4nc(Nc5ccccc5)sc4nc3c2)C1 (stereo not given)	-9.5	-7.0	-10.0	.	.	.	.
